49 molecules from PubChem BioAssay AID1851 (National Center for Advancing Translational Sciences (NCATS), 2009) can be followed below.

The AC50 is the midpoint of the concentration-response curve, whichever way the signal moves.

About 5,700 (36%) of roughly 16,000 compounds were called active. Another 24% or so got no clear call; they are omitted. This is one part of the list. Unmarked numbers belong to inactive results. Calls follow the shape of the dose curve; as a rule, active = well fitted curve in the direction sought with a large enough effect; inconclusive = small, poorly fitted or top-dose-only effect, or effect the other way; inactive = no such curve, though single readings can be large or run the other way.
% is scaled to controls: 0 for no effect and ±100 for the full control effect.

For the assay, the target named is Cytochrome P450 1A2 (Homo sapiens) (UniProt P05177). The experiment in a line: Cytochrome panel assay with activity outcomes. The following applies: recombinant CYP, pro-luciferin dealkylation, luminescence, p450-cyp1a2; series mostly up to 57.1 µM; activity, negative = inhibition: at the top concentration.
Cytochrome P450 1A2 (Homo sapiens), sequence (P05177 whole entry, looked up): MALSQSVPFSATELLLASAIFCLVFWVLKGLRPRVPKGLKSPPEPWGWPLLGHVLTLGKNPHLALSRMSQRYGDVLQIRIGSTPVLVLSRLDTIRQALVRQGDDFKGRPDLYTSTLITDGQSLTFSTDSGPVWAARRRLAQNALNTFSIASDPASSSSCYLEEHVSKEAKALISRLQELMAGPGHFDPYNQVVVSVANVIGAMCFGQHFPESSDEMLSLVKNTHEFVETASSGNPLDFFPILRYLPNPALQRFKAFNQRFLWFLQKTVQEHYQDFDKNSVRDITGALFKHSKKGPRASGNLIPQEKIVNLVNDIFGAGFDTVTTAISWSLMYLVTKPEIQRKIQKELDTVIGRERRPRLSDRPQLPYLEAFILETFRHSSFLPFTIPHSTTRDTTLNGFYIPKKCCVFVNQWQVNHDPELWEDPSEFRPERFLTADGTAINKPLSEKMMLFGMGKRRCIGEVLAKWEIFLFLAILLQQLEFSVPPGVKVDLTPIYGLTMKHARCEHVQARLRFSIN
On to `CCCCOc1ccc(CC(=O)NO)cc1`, for which the AC50 is 1580 nM (active). Turning to `N[C@@H](C(=O)O)c1ccc(O)c(C(=O)O)c1`, the “activity, negative = inhibition” value was -18.9%. On the same count and under the same terms, the result for `Cc1ccc(N(C(=O)Cn2nnc(-c3ccc(F)cc3)n2)C(CC(C)C)C(=O)NCC2CCCO2)cc1` (centres undefined) reads -2.51%. `CCOC(=O)c1sc(NC(=O)CSc2nc(C)cc(C)c2C#N)c(C#N)c1C`: the “activity, negative = inhibition” value is -28.8%. Consider `c1ccc(CSc2nnc(-c3sccc3-n3cccc3)o2)cc1`, for which the AC50 was 2820 nM (active). Same read-out and setting: under `c1ccc(Nc2ncncc2-c2ccc3c(c2)OCO3)cc1` stands 316 nM (active). Take `O=C(O)c1sc2cc(C(F)(F)F)cnc2c1-c1ccccc1`: the “activity, negative = inhibition” value was -9.27%.

Regarding `CCc1ncc(CO)n1Cc1cccc2ccccc12`, the “activity, negative = inhibition” value is -6.53% [at 11.4 µM]. The same measure, in the same setting: under `CN1CCc2c(sc3c2c(=O)n(-c2ccccc2)c2nncn32)C1` stands -17.6%. In the case of `C/C(CCN1CCCCc2nc(C)c(C)cc21)=N\O[C@@H](C)CN1CCCCc2nc(C)c(C)cc21`, the activity, negative = inhibition was -20.9% [at 11.4 µM]. Take `CO[C@@H]1/C=C\CC(=O)N[C@@H](C)C(=O)OC[C@@H](OC)[C@H](C)CCCC(=O)OC[C@H]1C`: the activity, negative = inhibition is 0.281% [at 11.4 µM]. `CCC(=O)Nc1cccc(C(=O)/C=C/c2ccccc2)c1`: the AC50 was 1000 nM (active). With `Cc1cc(=O)[nH]c(-n2[nH]c(C)cc2=O)n1`, the “activity, negative = inhibition” value was -3.59%. As to `COc1ccccc1-c1nc(NCc2cccnc2)c2ccccc2n1`, the AC50 is 794 nM (active). As for `c1ccc(Nc2nc(-c3cccnc3)nc3ccccc23)cc1`, the AC50 was 398 nM (active). Same read-out and setting: under `Cn1c(=O)c(-c2ccccc2)nc2cncnc21` stands 631 nM (active); under `COCCNc1nc(-c2cccc(NS(C)(=O)=O)c2)nc2ccccc12`, 3160 nM (active). For `COc1ccc(CC(NC(C)=O)C(=O)NC2CCN(C(=O)Nc3ccc(Cl)cc3)CC2)cc1OC` (centres undefined), the AC50 result was “inactive”. Regarding `NCCNCC1CCNCC1`, the activity, negative = inhibition is -3.59% [at 2.29 µM]. Regarding `Cc1noc(C)c1-c1cncnc1N(C)Cc1ccco1`, the “activity, negative = inhibition” value was -2.89%.

With `Cc1ccc(/C=N/n2c(COc3ccccc3)n[nH]c2=S)s1`, the half-maximal activity concentration (AC50) is 501 nM (active). Consider `O=c1cc(-c2ccccc2)oc2cc(O)c(O)c(O)c12`, for which the AC50 is 501 nM (active).

In the case of `Cc1cc2cc(C)c3nnc(SCC(=O)NCc4ccc5c(c4)OCO5)n3c2cc1C`, the AC50 is 20000 nM (active).

For `CCOC(=O)COc1c(OC)cc(Cl)cc1C1Nc2ccccc2C(=O)N1c1cccc(C)c1` (centres undefined), the “activity, negative = inhibition” value was -11.9%. In the case of `COc1ccc(/C=N/n2c(-c3cccs3)n[nH]c2=S)cc1`, the AC50 was 631 nM (active). For the molecule `C[N+]1(C)CCC(=C(c2ccccc2)c2ccccc2)CC1`, the “activity, negative = inhibition” value was -2.16% [at 25.6 µM].

Take `O=C(O)CC(O)C(=O)O` (centres undefined): the “activity, negative = inhibition” value was -6.27%. Take `CN(C)C(=O)CSC1c2ccccc2C(=O)N1c1ccccc1` (centres undefined): the AC50 is 12600 nM (active).

Turning to `C[C@@H](CCCCC(=O)Nc1ccc(C(F)(F)F)cc1)NCCc1cnc[nH]1`, the “activity, negative = inhibition” value was -20.5%. On to `COc1ccc(NC(=O)N2CCCC2C(=O)Nc2ccccc2)cc1` (centres undefined), for which the “activity, negative = inhibition” value is -29.6%.

Turning to `COc1ccc(Cc2nnc(NC(=O)CSc3ccc(C)cc3)s2)cc1OC`, the “activity, negative = inhibition” value is -19.1%. Regarding `CC(C)CN1CCC2(CC1)CCN(C(=O)c1cccn1C)CC2`, the “activity, negative = inhibition” value is 9.28%. With `Cc1ccc([C@@]2(C)CC/C(=N/N=C3\CC[C@](C)(c4ccc(C)c(C)c4)c4cc(C)c(C)cc43)c3cc(C)c(C)cc32)cc1C`, the “activity, negative = inhibition” value was -12.4% [at 11.4 µM].

As to `CCOc1ccc(C(=O)Nc2ccc(NC(=O)c3ccco3)c(Cl)c2)cc1Br`, the “activity, negative = inhibition” value was -16.5%.

In the case of `CCCC[C@@H]1C[C@H]1C(NC(=O)c1ccco1)c1ccccc1` (some centres undefined), the AC50 was 2000 nM (active). As to `CCNC(=O)NC1(C(=O)Nc2ccc3c(c2)OCCO3)CCCCC1`, the AC50 result was “inactive”. Still for that read-out and setting: under `COc1ccc(-c2cc(C(F)(F)F)nc(SCc3cccc(C(=O)O)c3)n2)cc1` stands 7080 nM (active). Consider `COc1cnc(-c2ccccc2)nc1Oc1cccc(C)c1`, for which the AC50 is 3160 nM (active). For the molecule `Clc1cccc(CSc2nnc(-c3sccc3-n3cccc3)o2)c1`, the AC50 is 2510 nM (active). The same measure, in the same setting: the result for `COc1ncc2nc(-c3ccc(F)cc3)c(=O)n(Cc3ccc(F)cc3)c2n1` reads 1580 nM (active). With `COCCNC(=O)c1sc2nc(-c3ccccc3)cn2c1C`, the AC50 is 2000 nM (active).

Take `CC(O)(CS(=O)(=O)Cc1ccc(Cl)cc1)C(=O)Nc1cccc(C(F)(F)F)c1` (centres undefined): the “activity, negative = inhibition” value was -29.5%. On to `C=CC[n+]1c(-c2ccc(C)cc2)csc1NNC(=O)Nc1ccccc1`, for which the half-maximal activity concentration (AC50) was 10000 nM (active).

With `COc1ccc(C2(C(=O)N3CCOCC3)CCCC2)cc1`, the “activity, negative = inhibition” value is -1.36%. In the case of `CN1CCCCC1=NCCCn1cnc2c1c(=O)n(C)c(=O)n2C`, the “activity, negative = inhibition” value is -12.6%.

For `Cc1cccc(C(=O)O/N=C(\N)c2cccc([N+](=O)[O-])c2)c1`, the AC50 is 2510 nM (active).

For the molecule `O=C1NC(=O)[C@@](Cc2ccccc2)(c2cccnc2)N1`, the activity, negative = inhibition was -17.1% [at 2.29 µM]. On to `O=C(O)CCCSc1ccccc1`, for which the “activity, negative = inhibition” value is -11.7% [at 11.4 µM]. `CC1=NCC[N@@+]1(CCc1ccccc1)Cc1ccccc1`: the activity, negative = inhibition was -17.6% [at 11.4 µM].
